Measured values: PMC5540273 (PLoS ONE, 2017)

Test system: PDGFRA
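Further: kd values determined as follow-up on hits from a single-replicate KINOMEscan panel screen.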

Row | Structure (SMILES) | Kd
1 | Cn1ccc2ncnc(Oc3ccc(NC(=O)Nc4cccnc4)c(Cl)c3)c21 | 110 nM
2 | O=C(Nc1ccccc1)Nc1ccc(Oc2ccc3nccn3n2)cc1 | 71 nM
3 | Cc1ccc(NC(=O)c2cccc(C#N)c2)cc1-c1ccc(C(=O)Nc2ccncc2)cc1 [GSK1398463] | 170 nM

Test system: PDGFRB

Row | Structure (SMILES) | Kd
4 | Cn1ccc2ncnc(Oc3ccc(NC(=O)Nc4cccnc4)c(Cl)c3)c21 | 95 nM
5 | COc1cc2c(Nc3cccc(NC(=O)c4ccccc4)c3)ncnc2cc1OCCCN1CCOCC1 [GSK223810] | 560 nM
6 | O=C(Nc1ccccc1)Nc1ccc(Oc2ccc3nccn3n2)cc1 | 62 nM
7 | O=C(Nc1n[nH]c2nc(-c3ccco3)c(Br)cc12)c1ccc(CN2CCCC2)cc1.O=C(O)[C@H](O)[C@@H](O)C(=O)O [SB-742352] | 67 nM
8 | Cc1ccc(NC(=O)c2cccc(C#N)c2)cc1-c1ccc(C(=O)Nc2ccncc2)cc1 [GSK1398463] | 13 nM
9 | CC(=O)Nc1n[nH]c2ncc(-c3ccccc3)cc12 [SB-548492] | 270 nM
10 | COc1ccc(NC(=O)Nc2ccc(C)c(-c3ccc(C(=O)Nc4ccncc4)cc3)c2)cc1 [GSK1398475] | 48 nM
